Test results taken from PubChem BioAssay (NCI).
Compounds without any hit were thinned out: in the full panel of roughly 79,000, 15% have a hit. Active and inactive are the calls of the source. No stated cut-off is given here; in the data, active means growth inhibition above about 70%; inactive means the rest.

How the values were obtained:
[1] = NCI Yeast Anticancer Drug Screen. Data for the rad50 strain (AID 155);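 further: 0% = growth of vehicle-only cultures of the same strain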; settings: S. cerevisiae rad50 strain growth inhibition; at 50.0 µM; active compounds read high
Procedure, shortened: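 Genetically altered yeast (DNA repair pathway); compound treatment; growth inhibition vs vehicle ctrl.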

[2] = NCI Yeast Anticancer Drug Screen. Data for the mec2-1 strain (AID 157); settings: S. cerevisiae mec2-1 strain, at 50.0 µM, active compounds read high
Procedure, shortened: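 Each compound was tested on mec2-1 yeast, a strain altered in DNA damage repair or cell cycle control. Growth inhibition is reported relative to vehicle.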

[3] = NCI Yeast Anticancer Drug Screen. Data for the sgs1 mgt1 strain (AID 161);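 further: 0% = growth of cultures given vehicle only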; settings: S. cerevisiae sgs1 mgt1 strain, at 50.0 µM, active compounds read high
Procedure, shortened: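 Inhibition of yeast growth, normalised to vehicle-treated controls, is reported for a strain bearing genetic alterations in DNA damage repair.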

[4] = NCI Yeast Anticancer Drug Screen. Data for the cln2 rad14 strain (AID 165);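 further: 0% = growth equal to vehicle treated cultures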; settings: S. cerevisiae cln2 rad14 strain, at 50.0 µM, active compounds read high
Procedure, shortened: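 Test compounds were added to cln2 rad14 yeast cultures; inhibition of growth was then determined by comparison with vehicle treatment.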

[5] = NCI Yeast Anticancer Drug Screen. Data for the bub3 strain (AID 167); settings: S. cerevisiae bub3 mutant strain, at 50.0 µM, active compounds read high
Procedure, shortened: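 Yeast carrying a defined mutation is treated with each compound, and growth is compared with that of vehicle-exposed cells to give inhibition.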

[6] = NCI Yeast Anticancer Drug Screen. Data for the mlh1 rad18 strain (AID 175); settings: S. cerevisiae mlh1 rad18 strain growth inhibition; at 50.0 µM; active compounds read high
Procedure, shortened: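 Inhibition values reflect reduced growth of mutant yeast versus vehicle-treated controls following compound exposure; the mutations affect DNA damage repair.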

Measured: growth inhibition

CC(=O)/C=C/C1=C(C)CCCC1(C)C (tested in a mixture with another compound)
inactive: [1] 19.7% | [2] 1% | [3] 9.2% | [4] -3.25% | [5] 24.3% | [6] 5.7%

CCOC(=O)C1=C(C)OC(C)(OC(C)=O)C1=O (stereo unspecified)
inactive: [1] 14.1% | [2] -1.9% | [3] 2.8% | [4] -25.9% | [5] -6.9% | [6] 13.8%

O=C(CCc1ccccc1Cl)CC(=O)CC(O)(c1ccccc1)c1ccccc1
active: [3] 70.5%
inactive: [1] 68% | [2] 57.5% | [4] 42.2% | [5] 39.4% | [6] 61.9%

Cc1ccc(-c2ccno2)cc1
inactive: [1] 1.7% | [2] 3.15% | [3] 1.25% | [4] -14.3% | [5] -8.3% | [6] 2.25%

CC(C)(C)[Si](C)(C)OCCc1ccccc1C1CC2(S(=O)(=O)c3ccccc3)ON1CC2S(=O)(=O)c1ccccc1 (stereo unspecified)
inactive: [1] 15.1% | [2] -1.7% | [3] -8.2% | [4] -12.6% | [5] 8.4% | [6] 21.4%

Nc1nc(N)c2cc(N3CCCC3c3ccc(Cl)cc3)ccc2n1 (stereo unspecified)
active: [1] 90.8% | [2] 92.5% | [3] 91.5% | [4] 90.5% | [5] 91.6% | [6] 91%

NCC(=O)N1CCCC1C(=O)O (stereo unspecified)
inactive: [1] -9.8% | [2] -6.3% | [3] -0.7% | [4] -24.4% | [5] 0.05% | [6] -6.2%

CCOC(=O)/C=C/c1ccc(F)cc1
inactive: [1] 27.6% | [2] 2% | [3] 18.1% | [4] 11.2% | [5] 20.8% | [6] 10.9%

CCC(/C=C\C(C)C1CCC2C3CC=C4CC(OC)CCC4(C)C3CCC12C)C(C)C (stereo unspecified)
inactive: [1] 25.2% | [2] 5.1% | [3] -3.4% | [4] 20.6% | [5] -3.5% | [6] 9.05%

Nc1ccc2ccc3ccccc3c2c1
inactive: [1] 50.8% | [2] 5.6% | [3] 43.4% | [4] 31.8% | [5] 27.5% | [6] 44.2%

CCCC1CCCC1C (stereo unspecified)
inactive: [1] 4.3% | [2] 4.25% | [3] 8.45% | [4] 5.4% | [5] 17.4% | [6] -1.85%

O=[N+]([O-])c1ccc(CCCn2cnc3c(Cl)ncnc32)c([N+](=O)[O-])c1
inactive: [1] 15% | [2] 0.95% | [3] 7.95% | [4] -1.45% | [5] 1.2% | [6] -10.6%

Cn1c(=O)c2c(nc(Cl)n2Cc2ccc([N+](=O)[O-])cc2)n(C)c1=O
inactive: [1] -2.35% | [2] 20% | [3] -2.55% | [4] -39.3% | [5] 20.1% | [6] 1%

Cc1ccc([N+](=O)[O-])cc1N=C=O
inactive: [1] -38.5% | [2] -43.9% | [3] -31.1% | [4] -34% | [5] -32.8% | [6] -56.3%

Cc1cc(C(C)(C)CC(=O)O)cc(C)c1C
inactive: [1] 60.6% | [2] 37.4% | [3] 27.6% | [4] 43.6% | [5] 54% | [6] 56.3%

CC(=O)/C=C(O)/C=C/c1ccccc1
inactive: [1] -0.9% | [2] 5.45% | [3] -12.9% | [4] 9.15% | [5] 14.9% | [6] 12.9%

CC(=O)C1=CCC2c3[nH]c4ccccc4c3CCN2C1 (stereo unspecified)
inactive: [1] 17.6% | [2] 4.1% | [3] 20.3% | [4] 25.7% | [5] 1.5% | [6] 18.9%

C=C1CC(C)(COc2ccc3c(C)cc(=O)oc3c2)OC1=O (stereo unspecified)
inactive: [1] 52.9% | [2] 46.1% | [3] 47.8% | [4] 48.5% | [5] 20.4% | [6] 54.5%

NC(=O)c1cccnc1
inactive: [1] 15.1% | [2] -41.4% | [3] 5.1% | [4] -27.2% | [5] -12.9% | [6] 9.95%

NN(CC(=O)O)CC(=O)O
inactive: [1] 18.8% | [2] -2.8% | [3] 2% | [4] 4.75% | [5] 29.1% | [6] 20.9%

Cc1ccc(S(=O)(=O)N2CCCC(O)c3ccccc32)cc1 (stereo unspecified)
inactive: [1] -18.2% | [2] -15.8% | [3] -29.4% | [4] 11.7% | [5] 6.65% | [6] 3.85%

CC1(C)CC(=O)OC/C=C\CC(Cc2ccccc2)C(=O)C1 (stereo unspecified)
inactive: [1] 4.6% | [2] 15.2% | [3] -12.3% | [4] 6.8% | [5] 12.2% | [6] 1.9%

O=C(c1cccs1)c1cccs1
inactive: [1] -6.4% | [2] -12.9% | [3] -17.6% | [4] -67% | [5] 8.3% | [6] -8.45%

Nc1nc2c(N)cc(C(F)(F)F)cc2nc1-c1ccccc1
inactive: [1] -38.2% | [2] -17.2% | [3] -1.9% | [4] 7.95% | [5] -6.25% | [6] -12.4%

O=C1c2ccccc2CC12Cc1cc3c(cc1C2=O)CCC3 (stereo unspecified)
inactive: [1] 5.05% | [2] -16.9% | [3] -17.2% | [4] 25.5% | [5] 44.4% | [6] 18.9%

CCCCCN(CCCCC)C(=O)C(C)C
inactive: [1] -4.45% | [2] 7.8% | [3] 4.6% | [4] -30.1% | [5] -2% | [6] 5.8%

Cc1ncc([N+](=O)[O-])n1CCNC(=O)CCCn1cnc([N+](=O)[O-])n1
inactive: [1] -17.8% | [2] -34% | [3] -15.8% | [4] -17.4% | [5] -27.9% | [6] -38.9%

CC1CS(=O)(=O)CC(C)S1(=O)=O (stereo unspecified)
inactive: [1] -8.6% | [2] -1.55% | [3] -5.95% | [4] -4.3% | [5] 14.7% | [6] -7.05%

C1C2CC3(CO3)C1C1OC21 (stereo unspecified)
inactive: [1] -39.4% | [2] -13.8% | [3] -26.1% | [4] 3.85% | [5] -22.2% | [6] -10.8%

CN(NC(=O)c1cccs1)C1=NCCN1
inactive: [1] -25.9% | [2] -23.2% | [3] -24.9% | [4] 7.25% | [5] 18.4% | [6] -7.7%

COc1cc(/C=N/NC2=NCCCN2)ccc1O
inactive: [1] 28.7% | [2] 13.2% | [3] 7.75% | [4] -16.2% | [5] 0.7% | [6] 17.4%

Cc1c(COC(=O)NC(C)C)c(COC(=O)NC(C)C)c2n1CCS2(=O)=O
inactive: [1] -26.8% | [2] -20.8% | [3] 4.75% | [4] -32.7% | [5] 0.5% | [6] -21.6%

CCOC(=O)/C(C#N)=C/c1ccccc1F
inactive: [1] 22.9% | [2] 13.5% | [3] 20.4% | [4] 1.4% | [5] 14.8% | [6] 40.8%

Cc1ccccc1N=Nc1c(O)n(-c2ccccc2)c(=S)n(-c2ccccc2)c1=O
inactive: [1] 43.5% | [2] 0.9% | [3] 28.6% | [4] -18.9% | [5] 2.2% | [6] 14.4%

COC(=O)[C@]1(NC(=O)c2ccccc2)C[C@H]1C=O
inactive: [1] 21% | [2] 15.2% | [3] 14.4% | [4] 10.9% | [5] 9.6% | [6] -54.8%

CCOC(=O)C(NC(=O)CC)(C(F)(F)F)P(=O)(OCC)OCC (stereo unspecified)
inactive: [1] -22.5% | [2] -12.3% | [3] -35.7% | [4] -11.8% | [5] 14.1% | [6] -9.35%

COc1cc2c(c3c1c(=O)c1ccc(F)cc1n3C)C=CC(C)(C)O2
inactive: [1] -4.35% | [2] -28.6% | [3] -16.9% | [4] -23.9% | [5] -7.7% | [6] -5.6%

CC1=NOC(=O)/C1=C/c1ccccc1C
inactive: [1] 51.2% | [2] 2.55% | [3] 27.9% | [4] 8.15% | [5] 17.4% | [6] 36.9%

CCOC(=O)Nc1ccc(C(=O)OCC)cc1
inactive: [1] 29.8% | [2] -15.1% | [3] 7.85% | [4] 8.1% | [5] -16.3% | [6] 13.7%

Cn1cc(S(=O)(=O)NC(=O)Nc2ccc(Cl)cc2)c2ccccc21
inactive: [1] -19.4% | [2] -9.85% | [3] -1.05% | [4] 29.7% | [5] -20.1% | [6] -13.9%

Cc1cc([N+](C)(C)C)c(C(C)C)cc1O
inactive: [1] -0.45% | [2] 5.7% | [3] 6.25% | [4] 9.55% | [5] 11% | [6] 0.25%
